The supplement of paper PMC11732987, “Enantioselective OTUD7B fragment discovery through chemoproteomics screening and high-throughput optimisation” (Communications Chemistry, 2025)

Key:
Assay in all cases: log2 ratio of Biotin-Ahx-Ub-VS probe labelling (compound/DMSO); higher = less target engagement, active = hit call of the paper (q ≤ 0.05, log2 ratio ≤ -1)
Conditions in all cases: treatment time: 3 h
[1] = compound: CCC1N(CCc2sccc12)C(=O)CCl
Procedure, shortened: (§1)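 HEK293T lysate (495 µg per sample, in Tris/CHAPS/IGEPAL buffer with protease inhibitors) was exposed in triplicate to compound at 50 or 200 µM, or to DMSO, for 3 h, then to Biotin-Ahx-Ub-VS (0.5 µM final) for 1 h. The labelled DUBs were enriched on NeutrAvidin, digested with LysC and trypsin, and analysed by diaPASEF LC-MS/MS. Average base-two log ratios of compound over DMSO came from median-normalised label-free quantities by unpaired t-test. Only proteins with at least 2 unique peptides were used.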

[2] = compound: CN1c2ccccc2C(CS1(=O)=O)NC(=O)CCl
Procedure, shortened: as §1

[3] = compound: Cl.ClCC(=O)N1CCc2ncncc2C1
Procedure, shortened: as §1

[4] = compound: Cl.Cn1ncc2C(CCCc12)NC(=O)CCl
Procedure, shortened: as §1

[5] = compound: ClCC(=O)NC1CCOc2ccccc12
Procedure, shortened: as §1

[6] = compound: ClCC(=O)NC1CCCc2ccccc12
Procedure, shortened: (§2)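 These values are averaged ratios of compound to vehicle, tested by unpaired t-test. HEK293T lysate (495 µg per sample) was preincubated in triplicate with compound across a concentration series or vehicle for 3 h and then with Biotin-Ahx-Ub-VS at 0.5 µM final for 1 h. Deubiquitinases carrying the probe were NeutrAvidin-enriched, digested with LysC and trypsin, and measured by diaPASEF LC-MS/MS. Ratios are expressed as log2 from global-median-normalised Spectronaut label-free quantities, and only proteins with two or more unique peptides were included.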

[7] = compound: ClCC(=O)N[C@@H]1CCCc2ccccc12
Procedure, shortened: as §2

[8] = compound: ClCC(=O)N[C@H]1CCCc2ccccc12
Procedure, shortened: as §2

[9] = compound: CCC1N(CCc2cc(OC)c(Cl)cc12)C(=O)CCl
Procedure, shortened: as §1

[10] = compound: CCCC1N(CCc2cc(OC)c(OC)cc12)C(=O)CCl
Procedure, shortened: as §1

Measured: log2 ratio of Biotin-Ahx-Ub-VS probe labelling

UniProt O00487
Sequence of UniProt O00487 (O00487 whole entry): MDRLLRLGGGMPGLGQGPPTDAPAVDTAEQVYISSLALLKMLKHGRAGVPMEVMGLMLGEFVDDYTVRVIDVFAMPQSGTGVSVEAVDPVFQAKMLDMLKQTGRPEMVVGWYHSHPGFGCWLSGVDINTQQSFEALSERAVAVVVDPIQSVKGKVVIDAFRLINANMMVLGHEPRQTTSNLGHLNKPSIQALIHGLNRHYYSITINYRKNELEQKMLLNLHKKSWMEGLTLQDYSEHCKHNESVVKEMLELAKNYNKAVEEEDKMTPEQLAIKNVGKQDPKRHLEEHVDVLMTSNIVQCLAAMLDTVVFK
inactive: [1]; compound concentration: 50uM -0.193 | [1]; compound concentration: 200uM -0.218 | [2]; compound concentration: 50uM -0.0425 | [2]; compound concentration: 200uM -0.0779 | [3]; compound concentration: 50uM 0.107 | [3]; compound concentration: 200uM -0.106 | [4]; compound concentration: 50uM -0.124 | [4]; compound concentration: 200uM -0.336 | [5]; compound concentration: 50uM 0.217 | [5]; compound concentration: 200uM -0.351 | [6]; compound concentration: 0.78uM -0.644 | [6]; compound concentration: 1.56uM -0.964 | [6]; compound concentration: 3.13uM -0.768 | [6]; compound concentration: 6.25uM -0.916 | [6]; compound concentration: 12.5uM -0.0532 | [6]; compound concentration: 25uM -1.08 | [6]; compound concentration: 50uM -1.09 | [6]; compound concentration: 100uM -0.828 | [6]; compound concentration: 200uM -0.122 | [7]; compound concentration: 0.78uM -0.274 | [7]; compound concentration: 1.56uM -0.457 | [7]; compound concentration: 3.13uM -0.399 | [7]; compound concentration: 6.25uM -0.508 | [7]; compound concentration: 12.5uM -0.515 | [7]; compound concentration: 25uM -0.563 | [7]; compound concentration: 50uM -0.92 | [7]; compound concentration: 100uM 0.108 | [7]; compound concentration: 200uM -0.319 | [8]; compound concentration: 0.78uM -0.768 | [8]; compound concentration: 1.56uM -0.631 | [8]; compound concentration: 3.13uM -0.859 | [8]; compound concentration: 6.25uM -0.646 | [8]; compound concentration: 12.5uM 0.00923 | [8]; compound concentration: 25uM -0.657 | [8]; compound concentration: 50uM -0.0791 | [8]; compound concentration: 100uM -0.905 | [8]; compound concentration: 200uM -0.369 | [9]; compound concentration: 50uM 0.0571 | [9]; compound concentration: 200uM 0.132 | [10]; compound concentration: 50uM 0.000271 | [10]; compound concentration: 200uM -0.108

USP48 (UniProt Q86UV5)
Sequence of UniProt Q86UV5 (Q86UV5 whole entry): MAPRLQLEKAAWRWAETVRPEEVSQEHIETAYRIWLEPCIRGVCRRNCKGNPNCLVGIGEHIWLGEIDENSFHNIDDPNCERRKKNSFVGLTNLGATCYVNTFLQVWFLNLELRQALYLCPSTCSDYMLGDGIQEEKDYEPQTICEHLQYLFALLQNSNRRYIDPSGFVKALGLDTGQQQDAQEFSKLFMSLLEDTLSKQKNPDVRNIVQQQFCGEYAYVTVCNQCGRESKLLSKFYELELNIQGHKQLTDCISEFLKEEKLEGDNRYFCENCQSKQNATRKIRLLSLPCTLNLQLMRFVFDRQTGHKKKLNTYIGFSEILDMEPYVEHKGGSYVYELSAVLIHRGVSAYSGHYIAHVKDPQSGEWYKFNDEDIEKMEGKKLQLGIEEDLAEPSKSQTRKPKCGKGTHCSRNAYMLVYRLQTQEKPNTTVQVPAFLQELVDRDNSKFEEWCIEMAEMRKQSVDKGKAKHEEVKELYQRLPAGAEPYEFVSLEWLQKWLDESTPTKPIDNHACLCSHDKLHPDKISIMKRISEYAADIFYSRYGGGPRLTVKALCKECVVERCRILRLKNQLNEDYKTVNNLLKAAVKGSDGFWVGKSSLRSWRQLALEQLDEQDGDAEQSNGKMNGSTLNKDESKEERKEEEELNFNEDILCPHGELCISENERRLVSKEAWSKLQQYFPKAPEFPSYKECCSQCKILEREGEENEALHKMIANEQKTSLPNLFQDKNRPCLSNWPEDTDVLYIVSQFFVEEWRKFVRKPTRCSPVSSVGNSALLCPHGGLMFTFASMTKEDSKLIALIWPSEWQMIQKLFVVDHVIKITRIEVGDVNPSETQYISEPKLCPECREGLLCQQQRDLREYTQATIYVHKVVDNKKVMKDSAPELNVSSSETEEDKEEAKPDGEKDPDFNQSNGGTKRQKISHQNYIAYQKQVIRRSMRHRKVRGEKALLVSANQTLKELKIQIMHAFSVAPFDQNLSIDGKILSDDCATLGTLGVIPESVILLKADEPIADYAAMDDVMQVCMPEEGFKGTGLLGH
inactive: [1]; compound concentration: 50uM 0.0438 | [1]; compound concentration: 200uM -0.229 | [2]; compound concentration: 50uM -0.0584 | [2]; compound concentration: 200uM -0.173 | [3]; compound concentration: 50uM 0.0472 | [3]; compound concentration: 200uM -0.0578 | [4]; compound concentration: 50uM 0.11 | [4]; compound concentration: 200uM -0.141 | [5]; compound concentration: 50uM -0.181 | [5]; compound concentration: 200uM 0.181 | [6]; compound concentration: 0.78uM -0.207 | [6]; compound concentration: 1.56uM -0.126 | [6]; compound concentration: 3.13uM -0.133 | [6]; compound concentration: 6.25uM -0.353 | [6]; compound concentration: 12.5uM -0.196 | [6]; compound concentration: 25uM -0.157 | [6]; compound concentration: 50uM -0.212 | [6]; compound concentration: 100uM -0.103 | [6]; compound concentration: 200uM -0.378 | [7]; compound concentration: 0.78uM -0.118 | [7]; compound concentration: 1.56uM 0.0156 | [7]; compound concentration: 3.13uM -0.424 | [7]; compound concentration: 6.25uM -0.193 | [7]; compound concentration: 12.5uM -0.0735 | [7]; compound concentration: 25uM -0.174 | [7]; compound concentration: 50uM -0.19 | [7]; compound concentration: 100uM -0.106 | [7]; compound concentration: 200uM -0.351 | [8]; compound concentration: 0.78uM -0.189 | [8]; compound concentration: 1.56uM -0.192
